# Results: PubChem BioAssay (Tox21)
# Calls of active or inactive are those of the source. A call without a number means that no potency is given here. The call rests on the fitted dose curve; in most records, active means well fitted curve in the direction sought with a large enough effect in the repeat runs; inconclusive means weak or mixed curves; inactive means flat fitted curve, though single readings scatter. Starred links: 1 amine or outer side, 2 acyl side, 3 side chain; linkers in the order of their positions; H or OH if unused. Positions of bridges follow the written chain, without caps; N, C: chain ends. Non-standard residues stand in square brackets, D forms with d. Residues, ends and D or L forms follow the SMILES beside them. *: point of attachment. X5 = NC1=N[C@@H]([C@H](N[*:1])C(=O)[*:2])C[C@H](O)N1; ΔAla(Z-3-ureido) = NC(=O)N/C=C(\N)C(=O)O; β3hOrn = NCCC[C@H](N)CC(=O)*; Orn = NCCC[C@H](N)C(=O)O; Dap = NC[C@H](N)C(=O)O; Mpa = O=C(O)CCS
# Assay: qHTS assay to test for compound auto fluorescence at 535 nm (green) in HEK293 cells (AID 720680)
# Details: green autofluorescence 485/535 nm; series mostly up to 46 µM
row,Compound,Potency
1,COc1ccc2c(=O)c(C)c(-c3ccccc3)oc2c1CN(C)C,inactive
2,CCOC(=O)COc1ccc2c(C)c(CCN(CC)CC)c(=O)oc2c1,inactive
3,O=C(O)[C@H](CC(=O)N1C[C@H]2CCCC[C@H]2C1)Cc1ccccc1,inactive
4,C=C1/C(=C\C=C2/CCC[C@]3(C)[C@@H]([C@H](C)OCCC(C)(C)O)CC[C@@H]23)C[C@@H](O)C[C@@H]1O,inactive
5,N=C(N)c1ccc(OCCCOc2ccc(C(=N)N)cc2Br)c(Br)c1,inactive

# Assay: qHTS assay to test for compound auto fluorescence at 460 nm (blue) in HEK293 cell free culture (AID 720681)
# Details: cell-free medium, autofluorescence 405/460 nm (blue); series mostly up to 46 µM
# Procedure, shortened: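 Test compounds were pinned into cell-free culture medium (DMEM with 10% FBS) and fluorescence was read directly at Ex/Em 405/460 nm. Signals were expressed as fluorescence equivalents of triamterene, with DMSO vehicle as control.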
row,Compound,Potency
1,COCC1=C(C(=O)OC(C)OC(=O)OC(C)C)N2C(=O)[C@@H](NC(=O)/C(=N\OC)c3csc(N)n3)[C@H]2SC1 (some centres undefined),inactive
2,CO[C@@H]1[C@@H](O[C@@H]2O[C@H](C)[C@@H](O[C@H]3C[C@@](C)(O)[C@@H](OC(=O)CC(C)C)[C@H](C)O3)[C@H](N(C)C)[C@H]2O)[C@@H](CC=O)C[C@@H](C)[C@@H](O)/C=C/C=C/C[C@@H](C)OC(=O)C[C@H]1O,inactive
3,CC(=O)O[C@H]1C[C@@H]2CC[C@@H]3[C@H](CC[C@@]4(C)[C@H]3C[C@H](N3CC[N+](C)(C)CC3)[C@@H]4OC(C)=O)[C@@]2(C)C[C@@H]1N1CC[N+](C)(C)CC1,inactive
4,NCCC[C@H](N)CC(=O)N[C@H]1CNC(=O)[C@H]([C@H]2C[C@H](O)NC(N)=N2)NC(=O)/C(=C/NC(N)=O)NC(=O)[C@H](CO)NC(=O)[C@H](CO)NC1=O (β3hOrn-[Dap]SS[ΔAla(Z-3-ureido)][X5]; lactam 1-C),inactive
5,CCOc1ccc(C[C@H]2NC(=O)CCSSC[C@@H](C(=O)N3CCC[C@H]3C(=O)N[C@@H](CCCN)C(=O)NCC(N)=O)NC(=O)[C@H](CC(N)=O)NC(=O)[C@H]([C@@H](C)O)NC(=O)[C@H]([C@@H](C)CC)NC2=O)cc1 ([Mpa][dY](Et)ITNCP[Orn]G-NH2; disulfide 1-6),inactive
6,O=P(O)(O)C(O)(Cc1cnc2ccccn12)P(=O)(O)O,inactive
7,OCC(O)COc1ccc(Cl)cc1 (centres undefined),inactive
8,CCCCCCCCCCCCCCCC(=O)OC[C@@H](NC(=O)C(Cl)Cl)[C@H](O)c1ccc([N+](=O)[O-])cc1,inactive
9,NC(=O)Oc1ccc(Cc2ccccc2)cc1,inactive
10,CCCC(CCC)C(N)=O,inactive
11,CC1CC(OC(=O)C(O)c2ccccc2)CC(C)(C)C1 (centres undefined),inactive
12,OC(CN1CCCCC1)c1cc(-c2ccccc2)on1 (centres undefined),inactive
13,CCC(c1ccccc1)c1noc(CCN(CC)CC)n1 (centres undefined),inactive
14,O=S(O)CNc1ccc(S(=O)(=O)c2ccc(NCS(=O)O)cc2)cc1,inactive
15,C=CCN1CCCC1CNC(=O)c1cc(S(N)(=O)=O)cc(OC)c1OC (centres undefined),inactive
16,CCCCCCCCCCCCCCCCCC(=O)OCCO,inactive
17,CCCCCCCCCCCCCCCCCCCCCC(=O)Nc1ccn([C@@H]2O[C@H](CO)[C@@H](O)[C@@H]2O)c(=O)n1,inactive
18,CCCCOC(=O)C(=O)Nc1cccc(-c2nn[nH]n2)c1,inactive
19,CCOC(=O)[C@H](CCc1ccccc1)N[C@H]1CCCN2CCC[C@@H](C(=O)O)N2C1=O,inactive
20,CC(C)CN(C[C@@H](O)[C@H](Cc1ccccc1)NC(=O)O[C@@H]1CCOC1)S(=O)(=O)c1ccc(N)cc1,inactive

row,Compound,Potency
1,O.O=C([O-])CC([S-])C(=O)[O-].[Au+].[Na+].[Na+] (centres undefined),inactive
2,O=P(O)(O)C(Sc1ccc(Cl)cc1)P(=O)(O)O,inactive
3,O=C(CCCN1CCC(C(=O)c2ccc(F)cc2)CC1)c1ccc(F)cc1,inactive
4,C[C@H]1C[C@H]2[C@@H]3CCC4=CC(=O)C=C[C@]4(C)[C@@]3(F)[C@@H](O)C[C@]2(C)[C@@]1(O)C(=O)CCl,inactive
5,CC#CCC(C)[C@H](O)/C=C/[C@@H]1[C@H]2C/C(=C/CCCC(=O)O)C[C@H]2C[C@H]1O (some centres undefined),inactive
6,NCCC[C@H](N)C(=O)O,inactive
7,CN1[C@@H]2CCC[C@H]1CC(NC(=O)c1nn(C)c3ccccc13)C2 (some centres undefined),inactive
8,CS(=O)(=O)NC(=O)CCC/C=C\C[C@H]1C(=O)C[C@@H](O)[C@@H]1/C=C/[C@H](O)COc1ccccc1,inactive
9,OC[C@@H](O)C(O)[C@H](O)CO,inactive
10,N[C@@H](C(=O)N[C@@H]1C(=O)N2C(C(=O)O)=C(CSc3cn[nH]n3)CS[C@H]12)c1ccc(O)cc1,inactive
11,CC1(C)S[C@@H]2[C@H](NC(=O)Cc3ccccc3)C(=O)N2[C@H]1C(=O)O,inactive
12,COC(=O)[C@H]1[C@H]2C[C@@H]3c4[nH]c5cc(OC)ccc5c4CCN3C[C@H]2C[C@@H](OC(=O)/C=C/c2cc(OC)c(OC)c(OC)c2)[C@@H]1OC,inactive
13,Cn1nnnc1SCC1=C(C(=O)O)N2C(=O)[C@@H](NC(=O)[C@H](OC=O)c3ccccc3)[C@H]2SC1,inactive
14,CC(C)(C)CC(=O)OCC(=O)[C@@]12OC(C)(C)O[C@@H]1C[C@H]1[C@@H]3CCC4=CC(=O)C=C[C@]4(C)[C@@]3(F)[C@@H](O)C[C@@]12C,inactive
15,COc1ccc2c(=O)c(C)c(-c3ccccc3)oc2c1CN(C)C,inactive
16,CCOC(=O)COc1ccc2c(C)c(CCN(CC)CC)c(=O)oc2c1,inactive
17,O=C(O)[C@H](CC(=O)N1C[C@H]2CCCC[C@H]2C1)Cc1ccccc1,inactive
18,C=C1/C(=C\C=C2/CCC[C@]3(C)[C@@H]([C@H](C)OCCC(C)(C)O)CC[C@@H]23)C[C@@H](O)C[C@@H]1O,inactive
19,N=C(N)c1ccc(OCCCOc2ccc(C(=N)N)cc2Br)c(Br)c1,inactive
